From PubChem BioAssay (Tox21)
Values without a mark were called inactive. Inconclusive results are not listed. Where a call stands in place of a potency, no number is given. Active and inactive are the calls of the source. Unless noted, calls follow the shape of the full dose curve.

Experiments:
[1] = Nuclear factor erythroid 2-related factor 2/antioxidant responsive element (Nrf2/ARE) small molecule agonists: qHTS cell viability counter screen in human keratinocytes (AID 1919968; active = well fitted curve in the direction sought with a large enough effect in the repeat runs; an effect the other way counts as inactive or inconclusive; also: nearly all actives have a fitted effect of over 55% in size)
Method in brief: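 Parallel cytotoxicity read: KeratinoSens HaCaT cells, compound treatment 23 h, viability by CellTiter-Fluor fluorescence 1 h post-reagent.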

[2] = Nuclear factor erythroid 2-related factor 2/antioxidant responsive element (Nrf2/ARE) small molecule agonists: luciferase reporter gene qHTS assay in human keratinocytes (AID 1919969); also: nearly all actives have a fitted effect of over 35% in size
[3] = target: Gonadotropin-releasing hormone receptor (Homo sapiens) (UniProt P30968); assay: Human gonadotropin-releasing hormone receptor (GnRHR) small molecule agonists, calcium flux assay in GnRHR-HEK293 cells (AID 1920063); also: nearly all actives have a fitted effect of over 35% in size
Method in brief: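 Calcium flux, agonist mode, human GnRHR stably integrated in HEK293; dye 1 h at 37 C before compound; Ex/Em=480/540 kinetic read, 3 min; 15 concentrations, triplicate.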

[4] = target: KiSS-1 receptor (Homo sapiens) (UniProt Q969F8); assay: Human kisspeptin (KISS1R) small molecule agonists, calcium flux assay in KISS1R-HEK293 cells (AID 1920064; active = well fitted curve in the direction sought with a large enough effect in the repeat runs; an effect the other way counts as inactive or inconclusive)
Method in brief: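 Triplicate 15-concentration series were applied to dye-loaded human KISS1R HEK293 cells, and agonist-evoked calcium fluorescence was captured for 3 min.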

[5] = G protein-coupled receptor (GPCR) small molecule agonists, calcium flux assay: HEK293 wild type cell line counter screen (AID 1920065)
Method in brief: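 Non-specific calcium responders were flagged by adding DMSO-dissolved compounds to dye-loaded cells and reading 480/540 nm fluorescence each second for 3 min; ATP served as positive control.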

[6] = p53 small molecule agonists, cell-based qHTS assay with human liver microsomes (AID 1963577);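 also: p53 response element beta-lactamase reporter cells with liver microsomes plus NADPH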
Method in brief: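 Reporter activation was measured by LiveBLAzer fluorescence intensity in p53RE-bla cells, which had been exposed to compounds for 16 h at 37 C alongside 0.5 mg/mL human liver microsomes and 0.5 mg/mL NADPH (final concentrations).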

[7] = p53 small molecule agonists, cell-based qHTS assay with rat liver microsomes (AID 1963578)
Method in brief: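 Compound in DMSO added to p53RE-bla cells 5 h post-plating; rat microsomes/NADPH 0.5 mg/mL final; 16 h, 37 C; LiveBLAzer 2 h RT.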

[8] = p53 small molecule agonists, cell-based qHTS assay with human liver microsomes: qHTS cell viability counter screen (AID 1963579); also: nearly all actives have a fitted effect of over 45% in size
Method in brief: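 HLM-supplemented (0.5 mg/mL final) and NADPH-supplemented (0.5 mg/mL final) p53RE-bla cultures, 4,000 cells per well, were dosed with compounds in DMSO for 16 h at 37 C; luminescent ATP detection (CellTiter-Glo, 30 min, room temperature) quantified surviving cells.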

[9] = p53 small molecule agonists, cell-based qHTS assay with rat liver microsomes: qHTS cell viability counter screen (AID 1963580); also: nearly all actives have a fitted effect of over 45% in size
Method in brief: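 Cytotoxicity counter screen: intracellular ATP read by CellTiter-Glo luminescence in the p53 reporter wells. HCT-116 p53RE-bla cells were treated for 16 h at 37 C alongside rat liver microsomes and NADPH, each 0.5 mg/mL final.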

[10] = p53 small molecule agonists, cell-based qHTS assay: qHTS cell viability counter screen (AID 1963581); also: nearly all actives have a fitted effect of over 45% in size
Method in brief: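 Multiplexed with the reporter read, a CellTiter-Glo step (30 min, room temperature) gauges ATP-based viability of HCT-116 p53RE-bla cells after 16 h compound incubation at 37 C.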

[11] = p53 small molecule agonists, cell-based qHTS assay (AID 1963582; active = well fitted activation curve with a large enough effect in the signal ratio in the repeat runs, not every such curve was filed as active; the % refers to the signal ratio)
Method in brief: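 Beta-lactamase reporter cells (p53RE-bla) treated with compounds for 16 h at 37 C; FRET substrate, 2 h, room temperature; fluorescence intensity.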

[12] = target: 5-hydroxytryptamine receptor 2A (Homo sapiens) (UniProt P28223); assay: 5-hydroxytryptamine receptor 2A (HTR2A) small molecule agonists, cell-based qHTS assay (AID 1963587); also: nearly all actives have a fitted effect of over 30% in size
Method in brief: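 Kinetic calcium-flux fluorescence (2 min, 1 sec intervals) after compound addition in agonist mode. HTR2A-CHO cells were cultured 18 h, then dye-loaded 1 h at 37 C.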

[13] = target: Muscarinic acetylcholine receptor M1 (Homo sapiens) (UniProt P11229); assay: Cholinergic receptor muscarinic 1 (CHRM1) small molecule antagonists, cell-based qHTS assay (AID 1963588); also: nearly all actives have a fitted effect of over 40% in size; also: potency is read from the fitted curve at half-maximal effect
Method in brief: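 Compounds were tested at 15 concentrations in three independent runs. Dye-loaded CHRM1-CHO cells were exposed 5 min at room temperature before stimulation by acetylcholine added at 50nM. Intracellular calcium was read kinetically on FDSS for 3 min.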

[14] = target: Muscarinic acetylcholine receptor M1 (Homo sapiens) (UniProt P11229); assay: Cholinergic receptor muscarinic 1 (CHRM1) small molecule agonists, cell-based qHTS assay (AID 1963589); also: nearly all actives have a fitted effect of over 35% in size
Method in brief: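 qHTS, 15-point titration, 3 independent runs: compounds pin-transferred onto dye-loaded CHRM1-CHO cells (human M1), calcium fluorescence followed every second to detect agonism.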

[15] = cAMP Responsive Elements (CRE) small molecule agonists, cell-based qHTS assay (AID 1963590)
Method in brief: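 Quantitative HTS for CRE agonists: HEK 293T CRE-bla cells, overnight plating, 3 h compound incubation at 37 C/5% CO2, then 2 h room-temperature LiveBLAzer B/G FRET substrate loading.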

[16] = cAMP Responsive Elements (CRE) small molecule antagonists, cell-based qHTS assay (AID 1963591; active = well fitted inhibition curve with a large enough effect in the signal ratio in the repeat runs, not every such curve was filed as active; the % refers to the signal ratio)
Method in brief: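 Fluorescence intensity from cleaved LiveBLAzer B/G substrate (2 h, room temperature) quantified CRE-bla activity in HEK 293T cells exposed 3 h to compound with 0.25 uM final NKH477.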

[17] = target: Beta-2 adrenergic receptor (Homo sapiens) (UniProt P07550); assay: Adrenergic beta2 receptor (ADRB2) small molecule antagonists, cell-based qHTS assay (AID 1963592); also: series mostly up to about 92 µM; nearly all actives have a fitted effect of over 50% in size
Method in brief: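 Assay format: CHO-ADRB2 cells, 18-20hr seeding at 37C/5% CO2, then compound plus 1nM isoproterenol agonist mix for 0.5hr RT. Homogeneous time-resolved fluorescence cAMP detection after 1hr, expressed as 665/615 nm ratio.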

[18] = target: D(2) dopamine receptor (Homo sapiens) (UniProt P14416); assay: Dopamine D2 receptor (DRD2) small molecule agonists, cell-based qHTS assay (AID 1963594); also: nearly all actives have a fitted effect of over 35% in size
Method in brief: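 cAMP accumulation in DRD2-HEK293 cells measured by HTRF after 1 h detection; compounds added 10 min before NKH477 (200nM […]) forskolin-analogue stimulation, 30 min at room temperature, with Ro20-1724 present at 0.1 mM final.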

[19] = target: D(2) dopamine receptor (Homo sapiens) (UniProt P14416); assay: Dopamine D2 receptor (DRD2) small molecule antagonists, cell-based qHTS assay (AID 1963595; active = well fitted inhibition curve with a large enough effect in the signal ratio in the repeat runs, with a control signal flat; the % refers to the signal ratio)
Method in brief: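 Antagonism was scored as restored cAMP in HEK293-DRD2 cells. These cells were stimulated with 200 nM NKH477 and 12 nM quinpirole for 30 min at room temperature, in the presence of 0.1 mM Ro20-1724.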

[20] = target: 5-hydroxytryptamine receptor 2A (Homo sapiens) (UniProt P28223); assay: 5-hydroxytryptamine receptor 2A (HTR2A) small molecule antagonists, cell-based qHTS assay (AID 1963586); also: nearly all actives have a fitted effect of over 45% in size; also: potency is read from the fitted curve at half-maximal effect
Method in brief: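 CHO cells stably expressing human HTR2A were plated for 18 h at 37 C, then loaded with calcium dye for 1 h. Compounds were preincubated 5 min at room temperature before DOI (4 nM solution) was added. Kinetic fluorescence was read for 3 min.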

Chain of Gonadotropin-releasing hormone receptor (Homo sapiens) (P30968 whole entry, looked up): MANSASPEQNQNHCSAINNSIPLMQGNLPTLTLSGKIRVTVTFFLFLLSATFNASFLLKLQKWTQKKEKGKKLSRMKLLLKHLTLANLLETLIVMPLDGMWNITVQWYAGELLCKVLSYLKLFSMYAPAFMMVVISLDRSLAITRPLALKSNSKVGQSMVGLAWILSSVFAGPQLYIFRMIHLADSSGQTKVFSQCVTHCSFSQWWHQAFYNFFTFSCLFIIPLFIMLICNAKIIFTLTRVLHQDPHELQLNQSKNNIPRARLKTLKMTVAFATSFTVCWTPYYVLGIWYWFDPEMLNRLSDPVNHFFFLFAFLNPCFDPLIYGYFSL
Chain of KiSS-1 receptor (Homo sapiens) (Q969F8 whole entry, looked up): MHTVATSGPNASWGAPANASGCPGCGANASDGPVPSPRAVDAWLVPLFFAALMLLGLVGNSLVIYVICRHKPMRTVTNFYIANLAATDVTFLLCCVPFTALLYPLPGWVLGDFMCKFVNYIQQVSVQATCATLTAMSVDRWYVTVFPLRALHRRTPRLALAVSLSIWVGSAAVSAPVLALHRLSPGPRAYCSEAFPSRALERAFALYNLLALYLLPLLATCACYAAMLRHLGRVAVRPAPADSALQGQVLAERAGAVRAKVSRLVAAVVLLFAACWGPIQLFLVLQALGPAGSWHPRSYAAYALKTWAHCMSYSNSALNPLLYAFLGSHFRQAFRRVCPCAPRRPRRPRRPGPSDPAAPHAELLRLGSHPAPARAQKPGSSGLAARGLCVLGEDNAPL
Chain of D(2) dopamine receptor (Homo sapiens) (P14416 whole entry, looked up): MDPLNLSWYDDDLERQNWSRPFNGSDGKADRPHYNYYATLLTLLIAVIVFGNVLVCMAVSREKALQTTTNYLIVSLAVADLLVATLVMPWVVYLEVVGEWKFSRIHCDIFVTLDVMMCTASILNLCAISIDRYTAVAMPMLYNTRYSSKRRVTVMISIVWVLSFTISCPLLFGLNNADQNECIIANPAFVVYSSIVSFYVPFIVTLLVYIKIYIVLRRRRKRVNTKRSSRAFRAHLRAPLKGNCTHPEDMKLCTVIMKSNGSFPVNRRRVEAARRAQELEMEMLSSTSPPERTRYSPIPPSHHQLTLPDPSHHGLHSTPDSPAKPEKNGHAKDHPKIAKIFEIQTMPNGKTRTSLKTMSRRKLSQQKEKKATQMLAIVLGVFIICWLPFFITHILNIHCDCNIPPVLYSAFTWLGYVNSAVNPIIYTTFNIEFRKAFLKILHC
Chain of 5-hydroxytryptamine receptor 2A (Homo sapiens) (P28223 whole entry, looked up): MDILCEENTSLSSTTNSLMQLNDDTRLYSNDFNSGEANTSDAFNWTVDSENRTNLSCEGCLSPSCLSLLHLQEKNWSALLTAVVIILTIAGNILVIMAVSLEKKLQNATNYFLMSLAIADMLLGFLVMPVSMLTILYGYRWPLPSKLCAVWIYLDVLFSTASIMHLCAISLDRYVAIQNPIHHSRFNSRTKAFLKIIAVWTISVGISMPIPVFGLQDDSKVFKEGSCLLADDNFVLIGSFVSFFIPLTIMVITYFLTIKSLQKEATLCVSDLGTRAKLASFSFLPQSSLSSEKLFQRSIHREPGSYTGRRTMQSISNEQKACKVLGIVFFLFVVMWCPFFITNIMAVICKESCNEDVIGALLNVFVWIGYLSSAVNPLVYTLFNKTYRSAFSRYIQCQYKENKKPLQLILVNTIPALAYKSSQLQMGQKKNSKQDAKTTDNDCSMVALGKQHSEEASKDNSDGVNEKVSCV
Chain of Muscarinic acetylcholine receptor M1 (Homo sapiens) (P11229 whole entry, looked up): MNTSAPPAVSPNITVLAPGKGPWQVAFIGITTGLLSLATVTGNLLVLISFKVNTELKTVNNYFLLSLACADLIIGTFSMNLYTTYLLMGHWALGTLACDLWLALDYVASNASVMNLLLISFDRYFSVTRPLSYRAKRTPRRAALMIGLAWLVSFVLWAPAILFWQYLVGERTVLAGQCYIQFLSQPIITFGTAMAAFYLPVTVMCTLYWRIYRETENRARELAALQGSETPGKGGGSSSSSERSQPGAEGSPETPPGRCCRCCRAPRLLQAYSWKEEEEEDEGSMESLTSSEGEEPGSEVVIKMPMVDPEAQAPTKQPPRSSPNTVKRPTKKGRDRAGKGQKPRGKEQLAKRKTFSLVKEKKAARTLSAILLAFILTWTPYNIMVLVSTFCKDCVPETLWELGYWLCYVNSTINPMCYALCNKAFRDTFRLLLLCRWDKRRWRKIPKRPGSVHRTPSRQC
Chain of Beta-2 adrenergic receptor (Homo sapiens) (P07550 whole entry, looked up): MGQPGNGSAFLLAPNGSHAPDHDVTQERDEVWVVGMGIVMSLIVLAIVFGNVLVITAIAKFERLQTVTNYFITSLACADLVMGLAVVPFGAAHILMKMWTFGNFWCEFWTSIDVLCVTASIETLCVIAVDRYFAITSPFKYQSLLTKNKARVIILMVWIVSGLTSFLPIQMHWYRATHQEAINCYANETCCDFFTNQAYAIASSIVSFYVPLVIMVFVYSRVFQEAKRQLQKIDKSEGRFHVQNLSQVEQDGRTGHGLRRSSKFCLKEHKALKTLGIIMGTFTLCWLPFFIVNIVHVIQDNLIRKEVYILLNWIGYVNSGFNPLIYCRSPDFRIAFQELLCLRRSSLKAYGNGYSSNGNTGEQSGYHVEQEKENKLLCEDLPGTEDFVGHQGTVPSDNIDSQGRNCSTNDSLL

Row | Compound | Potency [1] | Potency [2] | Potency [3] | Potency [4] | Potency [5] | Potency [6] | Potency [7] | Potency [8] | Potency [9] | Potency [10] | Potency [11] | Potency [12] | Potency [13] | Potency [14] | Potency [15] | Potency [16] | Potency [17] | Potency [18] | Potency [19] | Potency [20]
1 | COc1cc(CC#N)cc(OC)c1OC | inactive | inactive | inactive | inactive | inactive | inactive | inactive | inactive | inactive | inactive | inactive | inactive | inactive | inactive | inactive | inactive | inactive | inactive | inactive | –
2 | CCOC(=O)c1ncn2c1CN(C)C(=O)c1c(I)cccc1-2 | inactive | inactive | inactive | inactive | inactive | inactive | inactive | inactive | inactive | inactive | inactive | inactive | inactive | inactive | inactive | – | inactive | inactive | inactive | inactive
3 | ClCc1cccc(Cl)c1 | inactive | inactive | inactive | inactive | inactive | inactive | inactive | inactive | inactive | inactive | inactive | inactive | inactive | – | inactive | inactive | inactive | – | inactive | –
4 | c1ccc2c(c1)CCNC2 | inactive | inactive | inactive | inactive | inactive | inactive | inactive | inactive | inactive | inactive | inactive | inactive | inactive | inactive | inactive | inactive | inactive | inactive | inactive | –
5 | N#CC(Br)(Br)C(N)=O | inactive | inactive | inactive | inactive | inactive | inactive | inactive | inactive | inactive | inactive | inactive | inactive | 4.7 nM (active) | inactive | – | – | – | inactive | – | inactive
6 | CN1CCc2cc(Cl)c(O)cc2[C@H]2c3ccccc3CC[C@@H]21 | inactive | inactive | inactive | inactive | inactive | inactive | inactive | inactive | inactive | inactive | inactive | inactive | inactive | inactive | – | inactive | – | – | – | 32.6 nM (active)
7 | C[C@]12CC[C@H]3[C@@H](CCC4=CC(=O)CC[C@@H]43)[C@@H]1CC[C@@H]2OC(=O)CCc1ccccc1 | inactive | inactive | inactive | inactive | inactive | inactive | inactive | inactive | inactive | inactive | inactive | inactive | 2310 nM (active) | inactive | inactive | – | inactive | inactive | inactive | inactive
8 | CS(=O)(=O)c1ccc(C(=O)C2C(=O)CCCC2=O)c(Cl)c1COCC(F)(F)F | inactive | inactive | inactive | inactive | inactive | inactive | inactive | inactive | inactive | inactive | inactive | inactive | inactive | – | – | – | – | inactive | inactive | inactive
9 | CC1Sc2c(C(=O)O)c(=O)c3cc(F)c(N4CCNCC4)cc3n21 (stereo unspecified) | inactive | inactive | inactive | inactive | inactive | inactive | inactive | inactive | inactive | inactive | inactive | inactive | inactive | inactive | – | – | – | inactive | inactive | inactive
10 | NC(=O)C(Cl)Cl | inactive | inactive | inactive | inactive | inactive | inactive | inactive | inactive | inactive | inactive | inactive | inactive | inactive | – | inactive | inactive | inactive | inactive | inactive | –
11 | CCO[C@H]1O[C@@H]2OC3(C)CC[C@H]4[C@H](C)CC[C@@H]([C@H]1C)[C@@]24OO3 | inactive | inactive | inactive | inactive | inactive | inactive | inactive | inactive | inactive | inactive | inactive | – | inactive | inactive | inactive | – | inactive | inactive | inactive | inactive
12 | CCCSC(=O)N(CCC)CCC | inactive | inactive | inactive | inactive | inactive | inactive | inactive | inactive | inactive | inactive | inactive | inactive | inactive | inactive | inactive | inactive | inactive | inactive | inactive | –
13 | CC(C)NCC(O)c1ccccc1Cl (stereo unspecified) | inactive | inactive | inactive | inactive | inactive | inactive | inactive | inactive | inactive | inactive | inactive | – | – | – | – | inactive | inactive | inactive | inactive | –
14 | COC(=O)C(C)Oc1ccc(Oc2ccc(Cl)cc2Cl)cc1 (stereo unspecified) | inactive | inactive | inactive | inactive | inactive | inactive | inactive | inactive | inactive | inactive | – | inactive | – | inactive | inactive | inactive | inactive | inactive | inactive | inactive
